Screens as filed in PubChem.
Hits are enriched below; roughly 1.6% of the tested compounds scored in any of these assays.
RecA intein inh – Mtb RecA intein splicing inhibitors, primary screen, biochemical, fluorescence, HTS | 290,000 compounds, 0.75% hits | Protein RecA (Mycobacterium tuberculosis (strain ATCC 25618 / H37Rv)), P9WHJ3 | inhibition, % (concentration not given with the values) | cell-free RecA intein splicing | AID 2221, 2009; in the data active means inhibition above about 30%; inconclusive means no clear call, values can overlap the other calls;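 further: 0% = vehicle wells and 100% = reference inhibitor control wells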
Target sequence (P9WHJ3 whole entry, looked up): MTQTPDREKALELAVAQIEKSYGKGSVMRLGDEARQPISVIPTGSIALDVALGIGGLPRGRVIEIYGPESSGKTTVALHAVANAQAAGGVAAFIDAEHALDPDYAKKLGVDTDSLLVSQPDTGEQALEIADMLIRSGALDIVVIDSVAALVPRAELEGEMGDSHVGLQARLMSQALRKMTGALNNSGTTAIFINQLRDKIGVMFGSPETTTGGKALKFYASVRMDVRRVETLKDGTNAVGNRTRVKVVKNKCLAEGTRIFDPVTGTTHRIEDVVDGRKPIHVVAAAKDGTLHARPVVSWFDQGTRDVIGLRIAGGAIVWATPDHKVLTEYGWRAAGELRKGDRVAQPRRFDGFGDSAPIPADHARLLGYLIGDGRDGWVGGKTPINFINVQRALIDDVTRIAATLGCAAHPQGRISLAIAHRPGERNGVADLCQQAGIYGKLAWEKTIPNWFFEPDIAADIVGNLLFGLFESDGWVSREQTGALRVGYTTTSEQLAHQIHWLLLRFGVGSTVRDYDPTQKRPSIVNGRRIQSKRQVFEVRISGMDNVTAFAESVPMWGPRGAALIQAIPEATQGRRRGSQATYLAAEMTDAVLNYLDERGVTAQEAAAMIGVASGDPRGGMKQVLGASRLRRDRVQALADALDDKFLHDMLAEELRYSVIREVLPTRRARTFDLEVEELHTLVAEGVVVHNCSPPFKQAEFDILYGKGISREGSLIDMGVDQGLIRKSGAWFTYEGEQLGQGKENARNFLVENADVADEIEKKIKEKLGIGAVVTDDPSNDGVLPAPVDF
CCHFV vOTU inh – CCHFV vOTU protease inhibitors, primary screen, biochemical, Pep-AMC substrate, fluorescence | Crimean-Congo hemorrhagic fever virus L polyprotein viral ovarian tumor (vOTU) protease … | 370,000 compounds, 0.55% hits | AID 651958, 2012 | inhibition, % at 11.5 µM; in the data active means inhibition above about 30%; further: 0% = vehicle wells with enzyme and 100% = no enzyme wells
Mtb hypoxia inh – PubChem AID 1159583; M. tuberculosis hypoxia-regulated fluorescent reporter, fluorescence; fluorescence inhibition, % (no concentration beside the values); 300,000 compounds, 0.1% hits; in the data active means fluorescence inhibition mostly above about 23%, no sharp cut-off; inactive means mostly below about 17%
BJeLR viability – MLPCN primary cell-based screen for lethality selective to Ras in HRASV12 cells | inhibition, % (test concentration not listed) | AID 1554, 2009 | BJeLR (HRASV12) viability, CellTiter-Glo ATP luminescence, 48 h | 300,000 compounds, 0.17% hits; in the data active means inhibition above about 50%; inconclusive means no clear call, values can overlap the other calls
ugtP null kill – growth inhibition of ugtP-null S. aureus, primary screen, RN4220 ugtP deletion, OD600; 16 h; growth inhibition, % (concentration not given with the values); 330,000 compounds, 0.54% hits; AID 1259309, 2017; in the data active means growth inhibition above about 68%;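 further: plate controls were untreated wells for no effect and antibiotic for full effect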
RN4220 kill – growth inhibition of S. aureus RN4220, primary screen, OD600; 16 h; AID 1259311, 2017; 330,000 compounds, 0.33% hits; inhibition, % (test concentration not listed); in the data active means inhibition above about 85%;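 further: plate controls were untreated cells for no effect and reference antibiotic for full effect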
GFP chromophore – counter-screen: blocks GFP chromophore formation, dose response, counter-screen, biochemical, fluorescence, homogeneous | shares compounds with RecA intein inh | cell-free GFP chromophore formation | EC50, µM | 2,100 compounds, 83% hits; call rule not given here
The depositor's hits bear a star; ? = inconclusive; . = no result given.

SMILES | RecA intein inh | CCHFV vOTU inh | Mtb hypoxia inh | BJeLR viability | ugtP null kill | RN4220 kill | GFP chromophore
Cc1[nH]nc2c1C(c1ccco1)C(C#N)=C(N)O2 (configuration not stated) | 58* | -17 | 6 | -10 | 6 | 7 | 26*
O=C1NC(=O)C(=Cc2ccc(Oc3ccc([N+](=O)[O-])cc3)cc2)C(=O)N1 | 68* | . | 11 | 2 | 6 | 5 | >38
CCCCCc1cc(=O)oc2c(C(CCN3CCCC(C)C3)c3ccc(OC)cc3)c(OC)cc(OC)c12 (configuration not stated) | 37* | 4 | . | 10 | . | . | 18*
O=C1c2ccccc2C(=O)c2c1ncn2-c1ccccc1 | 37* | 24 | -7 | 3 | 16 | 42 | >38
C#Cc1ccc(C2C=C(C(=O)NCc3nc4ccccc4[nH]3)OC(OCC)C2CCCO)cc1 (configuration not stated) | . | . | -7 | . | 1 | 4 | .
CCn1c(Cl)c(C=O)s/c1=N\S(=O)(=O)c1ccccc1 | 89* | 9 | . | 16 | . | . | 15*
CC(Oc1ccccc1)c1nnn(Cc2ccccc2)c1-c1c(C(C)Oc2ccccc2)nnn1Cc1ccccc1 (configuration not stated) | . | . | 2 | . | 5 | 2 | .
CCCCC(CNC(CNC)C(C)CC)NCCC12CCC(CC1)C2 (configuration not stated) | . | . | 15 | . | -7 | -4 | .
CCNc1ccccc1CP(=O)(c1ccccc1)c1ccccc1O (configuration not stated) | 32* | 0 | . | 4 | . | . | 2.2*
c1ccc(-c2ccc(C3CCCN3)cc2)cc1 (configuration not stated) | 90* | 7 | 10 | 12 | 10 | 4 | >38
COc1cccc(-n2nnnc2SCC(=O)Nc2ccccc2OC)c1 | -1 | 7 | 1 | 1 | 4 | 4 | .
N#C/C(=C\c1c[nH]c2ccccc12)C(N)=O | 4 | 2 | 11 | 0 | -1 | 3 | .
Cc1ccccc1C[n+]1cccc2ccccc21 | -3 | -12 | 17 | -2 | 3 | 2 | .
COc1cc(/C=C2/C(=N)N3C(=NC2=O)SN=C3S(=O)(=O)C(C)C)ccc1OC(=O)c1ccco1 | 23 | 3 | -12 | -9 | 12 | 9 | .
O=C(c1c[nH]c(C(=O)C(Cl)(Cl)Cl)c1)c1ccccc1Br | 51* | -5 | 0 | 7 | -7 | 3 | 26*
Cc1ccsc1C=NNc1cn[nH]c(=O)c1Cl | . | . | 5 | . | 2 | 10 | .
CC(C)(C)OC(=O)N/N=C\c1ccc(OC(=O)c2ccco2)cc1 | 43* | -5 | . | 8 | . | . | >38
O=C(CCl)Nc1cccc(Oc2ccccc2)c1 | 65* | 7 | 13 | 0 | 10 | 7 | 35*
CCCNC(=O)c1nnsc1S(=O)c1ccc(Cl)cc1 (configuration not stated) | 55* | 15 | 24 | -1 | 100* | 98* | 39*
Cc1cccc(/C=N\NC(=O)c2ccc(Cl)cc2)c1O | 0 | 28 | . | 4 | . | . | .
COc1ccc(CN(CCC(c2ccccc2)c2ccc(OC(C)C)cc2)C(=O)CCl)cc1OC (configuration not stated) | 83* | 5 | 15 | 68* | 64 | 56 | 0.4*
CCN1C(=O)NC(c2cccc(C(F)(F)F)c2)C(C(C)=O)C1C (configuration not stated) | . | . | 16 | . | 7 | 5 | .
COc1ccccc1N1C(=O)Cc2ccccc2C1=O | 31* | 30* | -2 | -8 | 9 | 5 | 11*
CC1=C(C(=O)O)N2C(=O)[C@@H](NC(=O)[C@H](N)c3ccc(O)cc3)[C@H]2SC1 | . | -2 | . | . | . | . | .
O=C(CCl)N(Cc1cc(=O)[nH]c2ccccc12)c1ccccc1 | 69* | -20 | . | 5 | . | . | 11*
SMILES | RecA intein inh | CCHFV vOTU inh | Mtb hypoxia inh | BJeLR viability | ugtP null kill | RN4220 kill | GFP chromophore
CCc1ccc(S(=O)(=O)/N=C2\C=C(Nc3ccc(O)cc3)C(=O)c3ccccc32)cc1 | 97* | . | . | 48 | . | . | 0.5*
O=C(COC(=O)c1ccc([N+](=O)[O-])s1)NCCc1ccccc1 | . | . | 16 | . | 4 | 8 | .
COc1ccc(Nc2cnn(-c3nc4ccccc4s3)c(=O)c2Cl)cc1 | 47* | 0 | 5 | 15 | 14 | 28 | 6.7*
CN(CC(=O)Nc1ccc(F)cc1)C(=O)COC(=O)Cc1cccs1 | -3 | 2 | -8 | 6 | 3 | 2 | .
O=[N+]([O-])c1ccc(N2CCOCC2)nc1 | 0 | -4 | 9 | -5 | -8 | 6 | .
COc1ccc(C(CC(=O)c2ccc(C)cc2)C(C#N)C#N)cc1OC (configuration not stated) | 54* | -11 | 9 | -2 | 4 | 3 | 30*
COc1ccc(OCc2cc(C(=O)N3CCCC(OC)C3)no2)c2ccccc12 (configuration not stated) | 35* | 2 | . | -1 | . | . | 30*
O=C(Nc1ccc(Cl)cc1)N1CCOC12CCCCC2 | . | -12 | 12 | 3 | 0 | -1 | .
COC(=O)C1=C(c2cccc(OCc3ccccc3)c2)CC2CCC1N2C(=O)NCCOc1ccccc1Cl (configuration not stated) | . | . | 6 | . | 5 | -9 | .
O=C(OCn1ncc(Cl)c(Cl)c1=O)c1ccc(F)cc1 | 75* | . | . | -33 | . | . | 8.1*
COc1cc(CNc2ncnc3c2ncn3[C@H]2CN(Cc3cccc(C(F)(F)F)c3)C[C@@H](COC(C)=O)O2)cc(OC)c1OC | . | 5 | . | . | . | . | .
Cc1[nH]nc2c1C1(CCC(c3ccccc3)CC1)C(C#N)=C(N)O2 (configuration not stated) | 77* | -8 | 4 | -8 | -2 | 7 | 25*
CC1CCCN(C(=O)COc2ccc(NC(=O)c3cccs3)cc2)C1 (configuration not stated) | 44* | 7 | 19 | 4 | 0 | 6 | >38
CC(=O)NC1=NN(c2ccccc2)C(=O)C1 | 82* | -1 | 1 | 6 | -3 | 1 | 36*
O=[N+]([O-])c1cc(Br)c(Nc2ccccc2)c([N+](=O)[O-])c1 | 64* | 7 | 23 | 60* | 4 | 28 | 20*
CC(C)(C)OC(=O)NCCCCC(NC(=O)c1nc[nH]c1C(=O)NCc1ccccc1)C(=O)OC(C)(C)C (configuration not stated) | . | . | 3 | . | -37 | -3 | .
O=[N+]([O-])c1cc([N+](=O)[O-])c2oc(-c3ccccc3)c(Br)c2c1O | 30* | . | 5 | 15 | 93* | 92* | >38
CCc1cccc(CC)c1NC(=O)/C(C#N)=C/c1ccccc1C(F)(F)F | 31* | -8 | 22 | 1 | -1 | 9 | 32*
O=c1[nH]c(=O)n(C2OC(CO)C(O)C2O)cc1Br (configuration not stated) | -2 | 0 | -6 | -7 | 1 | 3 | .
C#CCOCCOCCOCCNc1nc(N2CCOCC2)nc(N2CCN(C(=O)C(CCCN=C(N)N)n3cc(C(N)C(C)CC)nn3)CC2)n1 (configuration not stated) | . | . | 7 | . | -2 | 3 | .
O=C(NCc1cccnc1)Nc1ccc(Br)cc1 | -1 | -7 | 11 | 2 | 5 | -1 | .
Cc1ccc(C2=NN(C(=O)CCl)C(c3cccs3)C2)o1 (configuration not stated) | 74* | 8 | . | 11 | 3 | 20 | 4.6*
